Results as given in PubChem BioAssay (Tox21).
Active and inactive are the calls of the source. Calls follow the shape of the full dose curve.

assay: qHTS assay to identify small molecule agonists of the sonic hedgehog signaling (Shh) pathway (AID 1259368); conditions: NIH/3T3 Gli1-Luc reporter, luciferase, 24 h, active compounds read high; series mostly up to 92.4 µM; activity change: at the top concentration;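 also: NIH/3T3-derived 3T3Gli1-Luc cells carrying a stable Gli1-driven firefly luciferase reporter; nearly all actives have a fitted effect of over 15% in size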
Outline: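 Steps: seed 3T3 Gli1-Luc cells, incubate 4 hr at 37 C, pin-transfer compounds in DMSO alongside a positive control, incubate 24 hr, add luciferase detection reagent, wait 30 min at room temperature, read luminescence.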
% is scaled to controls: 0 for no effect and ±100 for the full control effect.

Compound	activity change
CC(=O)NC(=O)c1ccccc1O	-0.214% [at 42.5 µM] (inactive)
O=C1NC(=O)C2CC=CCC12 (centres undefined)	-1.02% (inactive)
CCCc1nn(C)c2c(=O)[nH]c(-c3cc(S(=O)(=O)N4CCN(C)CC4)ccc3OCC)nc12	-0.906% [at 42.5 µM] (inactive)
CN(C)C(=O)Oc1ccc[n+](C)c1	-0.218% [at 42.5 µM] (inactive)
C=CC(C)(CCC=C(C)C)OC(=O)CC (centres undefined)	0.364% (inactive)
C[N+]12CCC(CC1)C(OC(=O)C(O)(c1ccccc1)c1ccccc1)C2 (centres undefined)	-0.293% [at 42.5 µM] (inactive)
CC1=CCC(O)(C(C)C)CC1 (centres undefined)	-0.707% (inactive)
c1coc(CNc2ncnc3nc[nH]c23)c1	0.353% (inactive)
Cc1onc(-c2c(Cl)cccc2Cl)c1C(=O)Cl	0.135% [at 42.5 µM] (inactive)
NCCCC[C@H](N[C@@H](CCc1ccccc1)C(=O)O)C(=O)N1CCC[C@H]1C(=O)O	-0.0337% [at 42.5 µM] (inactive)
CC(=O)O[C@@]12CO[C@@H]1C[C@H](O)[C@@]1(C)C(=O)[C@H](O)C3=C(C)[C@@H](OC(=O)[C@H](O)[C@@H](NC(=O)OC(C)(C)C)c4ccccc4)C[C@@](O)([C@@H](OC(=O)c4ccccc4)[C@H]21)C3(C)C	-1.8% [at 42.5 µM] (inactive)
COC(=O)C1=C(C)NC(C)=C(C(=O)OC(C)C)C1c1cccc2nonc12 (centres undefined)	-0.318% [at 42.5 µM] (inactive)
CC(C)CC(C)(N)C#N (centres undefined)	-0.53% (inactive)
CCCCCCCCN1CCCC1=O	4.21% (inactive)
Nc1ccn([C@@H]2O[C@H](CO)[C@@H](O)C2(F)F)c(=O)n1	-1.03% [at 42.5 µM] (inactive)
CCCCOCCOC(=O)COc1cc(Cl)c(Cl)cc1Cl	1.53% (inactive)
COc1cc2c(cc1OC)-c1cc3ccc(OC)c(OC)c3c[n+]1CC2	0.204% (inactive)

Compound	activity change
CCOCC(C)O (centres undefined)	0.0279% (inactive)
CC(C)COC(=O)c1ccc(N)cc1	2.03% [at 42.5 µM] (inactive)
CC(COc1ccccc1)NN (centres undefined)	-0.236% [at 42.5 µM] (inactive)
CCCCCCCCCCOc1cc2c(=O)c(C(=O)OCC)c[nH]c2cc1OCC	-0.042% [at 8.39 µM] (inactive)
C[N+]1(C)[C@@H]2CC(OC(=O)[C@H](CO)c3ccccc3)C[C@H]1[C@@H]1O[C@@H]12 (some centres undefined)	-0.817% [at 42.5 µM] (inactive)
COC(=O)Nc1ccc(Cl)c(Cl)c1	0.294% (inactive)
CC(C)c1ccc2ncccc2c1	0.637% (inactive)
CC(=O)Nc1ccc(OCC(O)CNC(C)C)cc1 (centres undefined)	-0.0665% [at 42.5 µM] (inactive)
CCCCCC(=O)OCCc1ccccc1	-0.023% (inactive)
C=CCCCCCCCCC(=O)OCC	-0.23% (inactive)
CN1CC(=O)N/C1=N/C(=O)Nc1cccc(Cl)c1	2.83% [at 42.5 µM] (inactive)
Cc1nc2ccc(CN(C)c3ccc(C(=O)N[C@@H](CCC(=O)O)C(=O)O)s3)cc2c(=O)[nH]1	-0.227% [at 42.5 µM] (inactive)
CCCCc1nc(Cl)c(CO)n1Cc1ccc(-c2ccccc2-c2nn[nH]n2)cc1	-0.968% [at 42.5 µM] (inactive)
CCOC(=O)CCC(=O)OCC	-1.72% (inactive)
CC(C)(C#N)Nc1nc(Cl)nc(NC2CC2)n1	0.453% (inactive)
O=[N+]([O-])c1ccc(/C=N\O)o1	-4.72% [at 42.5 µM] (inactive)
CCCOC(=O)CC	0.651% (inactive)
